Screening data (PubChem)
Shown is part of a subset that was picked to be rich in hits.
Dicer processing: blocks human Dicer maturation of pre-miR-21 | cat-ELCCA pre-miR-21 Dicer processing, chemiluminescence; stronger effect = higher value | z-score at 25 µM | 6% of 47,000 active | AID 1347074; in the data active = z-score above about 3, passing the limit was not always enough;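 note: plate controls were vehicle for no effect and no enzyme for full effect; higher signal means more uncleaved substrate so more Dicer inhibition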
Target sequence (Q9UPY3 whole entry, looked up): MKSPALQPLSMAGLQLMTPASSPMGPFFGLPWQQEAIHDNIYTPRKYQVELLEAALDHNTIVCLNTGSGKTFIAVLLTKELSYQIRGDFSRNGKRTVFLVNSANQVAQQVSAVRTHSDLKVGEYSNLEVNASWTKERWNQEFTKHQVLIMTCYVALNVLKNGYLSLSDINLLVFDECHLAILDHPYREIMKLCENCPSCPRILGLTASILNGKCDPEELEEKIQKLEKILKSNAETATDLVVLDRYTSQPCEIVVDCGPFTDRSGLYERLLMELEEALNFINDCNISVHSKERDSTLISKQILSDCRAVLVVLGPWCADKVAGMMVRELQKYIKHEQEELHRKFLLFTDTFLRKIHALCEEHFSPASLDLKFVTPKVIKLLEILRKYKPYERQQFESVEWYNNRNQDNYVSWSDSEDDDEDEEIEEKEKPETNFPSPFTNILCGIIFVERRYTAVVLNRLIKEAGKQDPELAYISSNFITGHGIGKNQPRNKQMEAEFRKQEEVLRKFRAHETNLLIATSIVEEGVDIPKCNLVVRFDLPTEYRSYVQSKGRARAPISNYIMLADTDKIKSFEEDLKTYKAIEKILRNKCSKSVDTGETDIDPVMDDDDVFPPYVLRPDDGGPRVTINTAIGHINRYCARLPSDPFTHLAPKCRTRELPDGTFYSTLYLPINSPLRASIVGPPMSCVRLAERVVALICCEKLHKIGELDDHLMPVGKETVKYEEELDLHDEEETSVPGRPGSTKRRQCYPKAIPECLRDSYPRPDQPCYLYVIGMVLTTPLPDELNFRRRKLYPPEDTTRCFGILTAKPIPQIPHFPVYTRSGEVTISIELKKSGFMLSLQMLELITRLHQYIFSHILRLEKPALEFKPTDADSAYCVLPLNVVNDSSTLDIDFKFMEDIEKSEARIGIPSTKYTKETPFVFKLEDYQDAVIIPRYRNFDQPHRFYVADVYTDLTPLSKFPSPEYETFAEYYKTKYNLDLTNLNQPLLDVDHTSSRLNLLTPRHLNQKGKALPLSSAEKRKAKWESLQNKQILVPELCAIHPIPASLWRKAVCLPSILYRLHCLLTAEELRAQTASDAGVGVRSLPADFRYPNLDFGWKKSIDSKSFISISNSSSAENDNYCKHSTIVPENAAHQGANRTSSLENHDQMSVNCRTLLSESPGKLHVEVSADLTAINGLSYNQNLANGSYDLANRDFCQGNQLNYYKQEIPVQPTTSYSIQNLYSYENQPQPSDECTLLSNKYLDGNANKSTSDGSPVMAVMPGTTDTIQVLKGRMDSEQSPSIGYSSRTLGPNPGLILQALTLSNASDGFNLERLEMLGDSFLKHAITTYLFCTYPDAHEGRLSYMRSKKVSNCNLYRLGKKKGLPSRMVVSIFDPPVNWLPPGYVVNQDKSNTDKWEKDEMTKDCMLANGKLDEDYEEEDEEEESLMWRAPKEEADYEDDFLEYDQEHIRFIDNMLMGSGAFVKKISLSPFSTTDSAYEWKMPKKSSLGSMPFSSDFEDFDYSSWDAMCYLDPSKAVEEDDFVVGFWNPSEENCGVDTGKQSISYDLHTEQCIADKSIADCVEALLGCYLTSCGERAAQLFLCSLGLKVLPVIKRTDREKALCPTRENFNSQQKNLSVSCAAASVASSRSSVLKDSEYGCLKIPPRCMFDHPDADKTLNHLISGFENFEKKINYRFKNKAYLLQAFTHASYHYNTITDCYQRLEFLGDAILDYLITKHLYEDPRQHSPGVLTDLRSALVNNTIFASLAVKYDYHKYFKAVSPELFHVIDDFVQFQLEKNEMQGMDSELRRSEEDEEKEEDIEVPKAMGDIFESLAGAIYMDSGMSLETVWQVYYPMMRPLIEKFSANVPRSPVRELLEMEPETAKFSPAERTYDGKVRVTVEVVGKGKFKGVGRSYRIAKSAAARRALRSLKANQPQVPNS
Starred values were filed as active, the others as inactive.

Results for CNC(=S)N/N=C/c1ccccc1Cl ?
Dicer processing: -0.61

What do the screens show for `N/C(=N\O)c1snnc1-c1ccccc1`?
Dicer processing: -0.08

What do the screens show for `Cc1sc(NC(=O)CN2CCc3ccccc32)c(C#N)c1C`?
Dicer processing: 0.56

What do the screens show for `OC(CN1CCN(Cc2ccc3c(c2)OCO3)CC1)Oc1ccc(C(F)(F)F)cc1` (stereo not given)?
Dicer processing: -2.73

Results for Cc1ccc(C(=O)CC2(O)C(=O)N(Cc3ccc(Cl)cc3)c3ccccc32)cc1 (stereo not given) ?
Dicer processing: 2.73

What do the screens show for `C/C(=N\Nc1cc(Cl)ccc1Cl)c1csc(-c2ccccc2)n1`?
Dicer processing: -1.04

How did CN(C)CCN1C(=O)C(O)=C(C(=O)c2ccco2)C1c1ccco1 (stereo not given) do in these assays?
Dicer processing: -0.28

Results for CCOC(=O)/C(C#N)=C/Nc1nc2ccc(C(=O)OCC)cc2s1 ?
Dicer processing: 1.28

Results for CCc1ccc(C2CC(=O)Oc3c2c(=O)n(C)c2ccccc32)s1 (stereo not given) ?
Dicer processing: -1.01

How did C=CCSc1nc(C)c2cc(C)ccc2n1 do in these assays?
Dicer processing: -0.03

How did N#C/C(=C\Nc1ccc2c(c1)OCCO2)S(=O)(=O)c1ccc(C(F)(F)F)cn1 do in these assays?
Dicer processing: -0.25

How did O=C(COC(=O)c1ccc(C(O)c2ccccc2)cc1)c1ccccc1 (stereo not given) do in these assays?
Dicer processing: 3.98*

Results for O=C1NC(c2ccc(Cl)cc2)Nc2sc3c(c21)CCCC3 (stereo not given) ?
Dicer processing: 0.55

Results for CC(C)N(Cc1ccccc1)S(=O)(=O)c1ccc(S(=O)(=O)c2ccccc2)s1 ?
Dicer processing: -1.45

Results for Cc1ccc2oc3c(c(=O)c2c1)C(c1ccc(F)cc1)N(c1ccccn1)C3=O (stereo not given) ?
Dicer processing: 0.58

What do the screens show for `Oc1ccc(Cc2nc3ccccc3[nH]2)cc1`?
Dicer processing: 0.44

How did Cc1nc2ccc(N3NOC=C3O)cc2s1 do in these assays?
Dicer processing: 1.21

How did N#Cc1c(C(F)(F)F)nn(-c2ccccc2)c1N do in these assays?
Dicer processing: -0.61

Results for CC(=O)C(C)(C)OC(=O)NCc1cccs1 ?
Dicer processing: -3.2

How did O=C(N/N=C/C=C/c1ccccc1)N/N=C/C=C/c1ccccc1 do in these assays?
Dicer processing: -0.35

What do the screens show for `Clc1cccc(CN2CCN(Cc3ccco3)CC2)c1`?
Dicer processing: -0.29

Results for CCOC(=O)c1c(NC(=O)CN2CCc3ccccc32)sc2c1CCN(C(=O)OCC)C2 ?
Dicer processing: -0.43

What do the screens show for `Nc1cccc(CCc2nc3cc4ccccc4cc3[nH]2)c1`?
Dicer processing: 6.91*

Results for O=C(CS(=O)(=O)Nc1ccc(Cl)cc1)CS(=O)(=O)Nc1ccc(Cl)cc1 ?
Dicer processing: 2.85

What do the screens show for `COC(=O)c1ccc(CN2C(=O)C(=O)c3ccccc32)o1`?
Dicer processing: 3.66*

How did Cc1ccc(NC(=O)C2Sc3nnc(C)n3NC2c2ccc(Cl)cc2)c(C)c1 (stereo not given) do in these assays?
Dicer processing: 0.35

What do the screens show for `O=S(=O)(CCSc1cccs1)c1ccc(F)cc1`?
Dicer processing: 13.6

How did COc1ccc(OC2C(=O)N(CCc3ccc(F)cc3)C2c2ccc3c(c2)OCO3)cc1 (stereo not given) do in these assays?
Dicer processing: 3.33*

What do the screens show for `COc1ccc(OC)c(Nc2nc3nonc3nc2Nc2ccc(F)cc2)c1`?
Dicer processing: 4.07*

Results for COc1cccc(CN2CCN(Cc3ccccc3Br)CC2)c1OC ?
Dicer processing: 1.37

How did CCCCCCCCC(=O)Nc1nc2c(s1)CCc1ccccc1-2 do in these assays?
Dicer processing: -0.72

How did O=C1CSC(c2ccc(C(F)(F)F)cc2)N1CCN1C(=O)CSC1c1ccc(C(F)(F)F)cc1 (stereo not given) do in these assays?
Dicer processing: 0.64

Results for COC(=O)C1=C(C)N(c2ccc(Cl)cc2)C(=O)C1 ?
Dicer processing: 6.57

What do the screens show for `Fc1ccccc1-c1nn2c(COc3ccccc3)nnc2s1`?
Dicer processing: 0.18

What do the screens show for `COc1ccc(C2c3c(oc4ccccc4c3=O)C(=O)N2c2ccc(C)cn2)cc1OC` (stereo not given)?
Dicer processing: 1.64

Results for Nc1nc(-c2ccncc2)nc2sc3c(c12)CCCCC3 ?
Dicer processing: 4.1*

Results for FC(F)(F)Oc1ccc(NCn2nnc3ccccc32)cc1 ?
Dicer processing: 3.61*

How did COC(=O)c1noc(-c2ccc(F)cc2)n1 do in these assays?
Dicer processing: -0.21

What do the screens show for `NC(=S)N/N=C\Cc1nnnn1-c1ccccc1`?
Dicer processing: -0.56

Results for Cn1c(Cn2c3ccccc3c3ccccc32)nnc1SCC(=O)O ?
Dicer processing: 2.65

How did CN(C)CCN1C(=O)C(O)=C(C(=O)c2cccs2)C1c1ccncc1 (stereo not given) do in these assays?
Dicer processing: 4.07*

What do the screens show for `CN(C)S(=O)(=O)c1ccc(C(=O)Nc2nnc(-c3ccc(Br)cc3)s2)cc1`?
Dicer processing: 3.16*

How did COc1ccc(Oc2coc3cc(OC(=O)c4cccs4)ccc3c2=O)cc1 do in these assays?
Dicer processing: 1.27

What do the screens show for `CCOC(=O)/C(C#N)=C/C=C(/c1ccc(Cl)cc1)N1CCSCC1`?
Dicer processing: 1.49

How did COC(=O)C1C2C=CC3(CN(Cc4ccccc4)C(=O)C13)O2 (stereo not given) do in these assays?
Dicer processing: 1.66

What do the screens show for `O=C1CCCC2=C1C(c1ccc(O)c(Cl)c1)C1=C(CCCC1=O)N2`?
Dicer processing: 0.1

Results for Cc1ccc2c(c1)S/C(=C\c1sc3ccccc3[n+]1C)N2CCO ?
Dicer processing: 1.11

How did CCCC(=O)O[C@@H]1C(=O)c2ccccc2O[C@H]1c1ccccc1 do in these assays?
Dicer processing: 1.42

Results for CCCCN1C(=O)C(O)(CC(=O)c2ccc(C)s2)c2cc(Br)ccc21 (stereo not given) ?
Dicer processing: 2.34

Results for CC(=O)/C(C=Nc1ccc(Cl)c(Cl)c1)=C(\C)O ?
Dicer processing: -0.16

Results for CC(=O)N[C@H]1[C@@H](OCc2ccccc2)O[C@H](CO)[C@@H](O)[C@@H]1O ?
Dicer processing: -1.37

How did Cc1ccc(C2Nn3c(C)nnc3SC2C(=O)N2CCOCC2)cc1 (stereo not given) do in these assays?
Dicer processing: 0.58

Results for Cn1nc2sc3ccccc3n2c(=O)c1=O ?
Dicer processing: -1.49

What do the screens show for `CC(C)(C)NC(=O)CSc1nc2ccccc2[nH]1`?
Dicer processing: 4.86*

How did C#CCSc1nnc(SCC(=O)c2sc3ccc(Cl)cc3c2C)s1 do in these assays?
Dicer processing: -0.53

How did C/C(=N\O)C(C)(C)Nc1ccc2c(c1)OCO2 do in these assays?
Dicer processing: -1.63

Results for O=c1c(=O)n2c(nn1CN1CCCCC1)sc1ccccc12 ?
Dicer processing: 4.14*

What do the screens show for `O=C(NC(=O)N1CCc2c([nH]c3ccccc23)C1C(F)(F)F)c1ccccc1` (stereo not given)?
Dicer processing: 7.52*

How did CCOC(=O)c1ccc(N=C(N)SCc2ccccc2)cc1 do in these assays?
Dicer processing: 2.16

What do the screens show for `CC1CC(C)CN(c2ccc(S(N)(=O)=O)cc2[N+](=O)[O-])C1` (stereo not given)?
Dicer processing: -1.13

Results for O=C(c1ccc([N+](=O)[O-])o1)N1CCN(C/C=C/c2ccccc2)CC1 ?
Dicer processing: -1.1

Results for COc1oc(-c2ccc(F)cc2)nc1C(F)(F)F ?
Dicer processing: 4.68*

Results for CN(C)C(=S)SCC(=O)c1ccc(Cl)cc1 ?
Dicer processing: 4.88*

Results for O=C(O)c1c(N2CCCCC2)ccc([N+](=O)[O-])c1N1CCCCC1 ?
Dicer processing: -0.06
